{"source": "PubChem BioAssay AID1159506", "about": "(National Center for Advancing Translational Sciences (NCATS), 2015)", "note": "In all, about 59,000 sequences were measured (the read-out: median about -0.00055, lowest 2% from about -2 on). Many of the other results were omitted from the sample, so the lowest values are more common in it than they were.", "data": [{"assay": "Identification of proteins required for the processing of the EWS-FLI1 nascent transcript;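 further: robust z of luciferase light less the median z of siRNAs with the same seed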", "conditions": "TC32 Ewing sarcoma NR0B1-luc vs CMV-luc (EWS-FLI1 target promoter against control promoter), 48 h; screened at 20 nM (by protocol)", "outline": "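TC32 Ewing sarcoma cells carrying NR0B1-promoter or CMV-promoter luciferase reporters were reverse-transfected with single siRNAs at 20 nM, three per gene genome-wide. Luminescence was read after 48 h and normalized to non-targeting controls.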", "values": [{"sequence": "UAGAAAUCUACAAUCUUGU against NR2C2AP", "seed-corrected z-score": -0.785}, {"sequence": "UGUCUUCUAAGUAGAGCCU against VIPR2", "seed-corrected z-score": -2.47}, {"sequence": "UCCUCUGCGAAGUUCUUGG against PANX2", "seed-corrected z-score": -2.24}, {"sequence": "UAAAGGCAUAGUUUCCCUG against RGS7BP", "seed-corrected z-score": -2.71}, {"sequence": "UGAGUUUCUUCUCCGUUCU against C11orf97", "seed-corrected z-score": -3.81}, {"sequence": "AGAGUGUAAUGAGUCUUUG against SCAPER", "seed-corrected z-score": 0.141}, {"sequence": "UAGGUGACGAUCUCCAUCA against HCK", "seed-corrected z-score": -1.81}, {"sequence": "UUUCUUACCAUAGUUGUCC against TCF7L1", "seed-corrected z-score": 0.0239}, {"sequence": "UUUAGCAACAGGUACAUUC against APBB1", "seed-corrected z-score": -0.4}, {"sequence": "UUAACUUUCUCGAUAGAAC against SLC45A2", "seed-corrected z-score": 0.853}, {"sequence": "UGUGCUAUAAGAGAUCCAG against TANC2", "seed-corrected z-score": -0.454}, {"sequence": "UAGUGCACCACGCAGGUCU against FKBP1A", "seed-corrected z-score": 0.92}, {"sequence": "AUGGAUUCUUCAAUCGUCC against SMARCAD1", "seed-corrected z-score": 0.8}, {"sequence": "UUGAGUGAGAAGAUCAGUG against PAH", "seed-corrected z-score": -0.365}, {"sequence": "UCUGUUGUUAGCACACGUC against NID1", "seed-corrected z-score": -0.891}, {"sequence": "UUCUCGUCGAGGUAGAUUU against ITM2C", "seed-corrected z-score": 0.584}, {"sequence": "UCAUUAGUAAUAUCGUCGG against HSP90AA1", "seed-corrected z-score": -0.64}, {"sequence": "UUGGGAUUCAGGUUCCGCU against TCF3", "seed-corrected z-score": -0.377}, {"sequence": "UUCUUUUUCAAACAGCUCU against ISY1", "seed-corrected z-score": -1.17}, {"sequence": "AUACCUUUCAGGAUGAGGG against TMEM178A", "seed-corrected z-score": -0.305}, {"sequence": "UUCUCAUCAAGCUGUCUCC against SH3RF2", "seed-corrected z-score": 0.136}, {"sequence": "UCGUGUAAAACAACAUGCG against AGMO", "seed-corrected z-score": -0.652}, {"sequence": "UUAGUGAUCUGAUAGUGGG against POGLUT1", "seed-corrected z-score": 0.238}, {"sequence": "UCUGUAAACAGCUUGAUGA against GLP1R", "seed-corrected z-score": -0.289}, {"sequence": "UACAGAAUGGUUGUCUUGC against ARF4", "seed-corrected z-score": 0.573}, {"sequence": "UAGUAUGCGGUGGUGAUGG against RAB3A", "seed-corrected z-score": -0.77}, {"sequence": "UGGUUGUUCAACGCUGUAG against MEA1", "seed-corrected z-score": -0.557}, {"sequence": "UCGCUGUCGAGCAGUAAGC against INO80B", "seed-corrected z-score": -2.1}, {"sequence": "UCAGAUUUCAGAUCUUUGA against ANXA11", "seed-corrected z-score": 0.136}, {"sequence": "UUACUGACGACAUCAUUCC against PRPF40A", "seed-corrected z-score": -0.273}, {"sequence": "UACCGAUUGUGAAUGAACC against NHS", "seed-corrected z-score": -17}, {"sequence": "AAAAGUGGAACUUCUUCUC against TTLL8", "seed-corrected z-score": -2.21}, {"sequence": "ACCCUUAUGAAUUACACCC against PSMD1", "seed-corrected z-score": -4.24}, {"sequence": "UAAUAUGAUGUCUUCAACC against GABRQ", "seed-corrected z-score": 0.559}, {"sequence": "UCAGUUCUUGCAGUGCACC against FAM212B", "seed-corrected z-score": -0.229}, {"sequence": "UUCAAUUCCAGCAACAUAA against CLDND1", "seed-corrected z-score": -0.35}, {"sequence": "UAGGCUUAGAGGUCCCAGC against LACRT", "seed-corrected z-score": 2.39}, {"sequence": "UAUGUAGCAAAUCACAGUA against TMEM39A", "seed-corrected z-score": 0.421}, {"sequence": "UCACGGUGCACAAAGUUCU against ZAP70", "seed-corrected z-score": -0.0104}, {"sequence": "UACGAUUCUUGAGUGGAAG against BACH1", "seed-corrected z-score": 0.239}, {"sequence": "UUUGUGCAUGCUGUCGUUC against TNIP2", "seed-corrected z-score": -0.335}, {"sequence": "UGAUGAACUGGUUAUGAGG against LAPTM5", "seed-corrected z-score": 1.26}, {"sequence": "UCCCAGACUUUGACCAUGC against WDR38", "seed-corrected z-score": -2}, {"sequence": "AAUAUCCCAAUGUUCAUGC against FHDC1", "seed-corrected z-score": -2.13}, {"sequence": "UUCGGUAUCGUCUGUAUCC against USP8", "seed-corrected z-score": -1.37}, {"sequence": "ACAUGAUCCAUCCAAAUGC against CD163", "seed-corrected z-score": -0.0516}, {"sequence": "UGCUGUAAAGUUUUAGUCC against SLC35A5", "seed-corrected z-score": -0.426}, {"sequence": "UAGGCAUCGAUGUGGAAGC against TELO2", "seed-corrected z-score": 2.04}, {"sequence": "UUAGUUAUAACAUAUGACU against LINC00900", "seed-corrected z-score": -0.697}, {"sequence": "AUCCGGUACACCAUGUGGU against CYTH2", "seed-corrected z-score": -0.326}, {"sequence": "AAUCUAACAAAUGAAGGUG against EIF2A", "seed-corrected z-score": 0.719}, {"sequence": "UUAUUGUCAAGUUCUGAUG against EFCAB14", "seed-corrected z-score": 0.0178}, {"sequence": "AUUGAGUAUCACGUCAUCC against TTLL4", "seed-corrected z-score": -2.43}, {"sequence": "UCAGUGCACGCAACUGUGU against TNXB", "seed-corrected z-score": 0.0625}, {"sequence": "UCACUUCCUAUUCCCAUGG against PALM3", "seed-corrected z-score": -1.4}, {"sequence": "UUCAGUUGAAUUCCAAAGG against ARHGAP28", "seed-corrected z-score": 0.997}, {"sequence": "AUCGAUAUAAACUGCUUCC against PDE1A", "seed-corrected z-score": -2.44}, {"sequence": "UGUAGACAAAGUACUGGGC against CNTN2", "seed-corrected z-score": -0.261}, {"sequence": "UAAGUCCCAAUUCACUCUC against FAM134B", "seed-corrected z-score": 2.19}, {"sequence": "UCUCAUCCAGGUACCAGCC against FTCD", "seed-corrected z-score": -0.292}, {"sequence": "UUGGACAAAAGAUAAGAGC against SNRNP40", "seed-corrected z-score": -0.258}, {"sequence": "UAUUCCCUAAUAAAGCAGG against ZMYM5", "seed-corrected z-score": 0.289}, {"sequence": "AUUUAUUCCGGACACGUGG against GLI4", "seed-corrected z-score": -2.01}, {"sequence": "UUCCAUAGUAGUAGGAUCU against TMEM14B", "seed-corrected z-score": 0.134}, {"sequence": "UGUUCUCCUGCAGUUAUCC against WFDC3", "seed-corrected z-score": -0.0122}, {"sequence": "AGAAGCAUCAUGGAGGUAG against COX14", "seed-corrected z-score": -1.26}, {"sequence": "UCUUCGUAGAUGACAUUCC against ERO1A", "seed-corrected z-score": 0.442}, {"sequence": "ACUGAGCUCAUUCUUGUCC against HSF1", "seed-corrected z-score": -0.661}, {"sequence": "UUGCUUAACUACUCUGUGC against C9orf106", "seed-corrected z-score": -11.2}, {"sequence": "UUACACUUCAUUUCCAGAG against WNT11", "seed-corrected z-score": 1.06}, {"sequence": "UCUGUUCCAAUACUGCUUG against CD209", "seed-corrected z-score": -0.501}, {"sequence": "AUAGUGUAAAGAACAUCCG against HNRNPL", "seed-corrected z-score": 2.46}, {"sequence": "UCAUAGUGCAGGUAGAGCC against TRIM50", "seed-corrected z-score": -0.491}, {"sequence": "UUGGGCAUAUGUUUGCUGC against TACO1", "seed-corrected z-score": 0.306}, {"sequence": "UUUGUAGUUGUUCCCAUGC against TTPA", "seed-corrected z-score": -0.714}, {"sequence": "UGAAGUUAAUGGGCCCUGG against MYL12BP2", "seed-corrected z-score": 0.711}, {"sequence": "UGGUGGUCCACCUUGUUAG against F13A1", "seed-corrected z-score": -1.25}, {"sequence": "UAUUAUUGUCUGGAACAUC against C12orf57", "seed-corrected z-score": 0.301}, {"sequence": "UCGAUAUCAACUUUUGCCG against CEP192", "seed-corrected z-score": -0.779}, {"sequence": "UGGUUGUUAAAGGUCAUGG against HIPK2", "seed-corrected z-score": -2.07}, {"sequence": "AUCUGCUUAAUCUUUACAC against OR51F2", "seed-corrected z-score": -2.93}, {"sequence": "UAAUGCGAUACAACUCGAC against COX4I1", "seed-corrected z-score": 1.65}, {"sequence": "AUCGCUGUAGCACUUGUGC against PKP3", "seed-corrected z-score": -0.54}, {"sequence": "UGUUUUUGAAGUUAGAUCU against LOC728999", "seed-corrected z-score": 1.08}, {"sequence": "UAGUUGUCCUUCAUAAUUC against CCDC67", "seed-corrected z-score": -2.53}, {"sequence": "AUCAUAGCAACAGUGCUGC against IGFL1", "seed-corrected z-score": -2.6}, {"sequence": "UUUUAUUUUCACAGUAGCA against LOC441239", "seed-corrected z-score": 0.865}, {"sequence": "UGUUGUACAACGAUAGCCU against RELL1", "seed-corrected z-score": -0.595}, {"sequence": "UAUGGGUUUGUUAAAAGGC against FUT6", "seed-corrected z-score": -0.26}, {"sequence": "AGAGGUCUGAGCACAGUUC against HSPA6", "seed-corrected z-score": -1.34}, {"sequence": "UUCGAGUGAAGACAGAAUC against ZNF318", "seed-corrected z-score": -2.15}, {"sequence": "UGACCUCCAACACUAGUGC against VPS8", "seed-corrected z-score": 0.213}, {"sequence": "AUUCUUAAACGUGAUUUCC against NICN1", "seed-corrected z-score": 0.117}, {"sequence": "AAACCUGCUAUAUCACUCC against ATAD1", "seed-corrected z-score": 0.174}, {"sequence": "AUUCAUAGAAGUAUUCUGC against WIF1", "seed-corrected z-score": -0.598}, {"sequence": "UAAAGACUACAAGCACAGC against OR51B5", "seed-corrected z-score": -2.14}, {"sequence": "UCCAAGAUGAUUCCUCUCC against ZNF557", "seed-corrected z-score": -0.0489}, {"sequence": "GUCUCUGGUACCUGUGUGC against LOC440300", "seed-corrected z-score": -0.25}, {"sequence": "UGCUGUUCAAGCGAAUGCC against DRG1", "seed-corrected z-score": 0.745}, {"sequence": "UAUAUGAUUAACAAAACGG against XKR3", "seed-corrected z-score": 0.439}, {"sequence": "UGCAGUGGACCAUUUAUGC against SUN5", "seed-corrected z-score": -1.1}, {"sequence": "UUUUGAGUGGGUAUCAACC against VIM", "seed-corrected z-score": 0.533}, {"sequence": "UUUUGUUGUGAGCUGAUGC against SF3B4", "seed-corrected z-score": -3}, {"sequence": "UAUUUGUCCAGGUAUGGUG against ERRFI1", "seed-corrected z-score": -0.215}, {"sequence": "AACGGAACCUGUGAGAUCC against LARS2", "seed-corrected z-score": -0.262}, {"sequence": "AAGGAUAUUAAGAAGAAUC against ARMCX1", "seed-corrected z-score": 0.793}, {"sequence": "UAUGUAGUUAAGACCAUUC against IRS1", "seed-corrected z-score": 0.431}, {"sequence": "UAUCCGAUCACCACUCUCC against MYOM3", "seed-corrected z-score": -0.29}, {"sequence": "UUUCUGCUUGUAUCUGCCC against C1QC", "seed-corrected z-score": -2}, {"sequence": "UUAUUGCAGAUCUGGAUCC against CYP2C9", "seed-corrected z-score": -2.3}, {"sequence": "AGUCAUAUCAUUUAUAGUG against FOXQ1", "seed-corrected z-score": -0.473}]}]}
